# According to the supplement of paper PMC8975748:
# Where a name gives a salt, the structure may show the parent alone. ± gives the standard deviation of the averaged measurements.
# What was measured:
# [1] = test system: Saccharomyces cerevisiae BY4741 SeMeCo community; experiment: mean cell size (pixel area) (pixels); higher = larger cells; details: 10 µM; 24 h; SM minimal medium
# Procedure, shortened: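 Mean cell pixel area per well was determined by automated confocal microscopy with Harmony analysis of paraformaldehyde-fixed cells. The cells, a Saccharomyces cerevisiae BY4741 community of four plasmids that each complement one auxotrophy and carry a fluorescent marker, were incubated for 24 h with drug at a final 10 µM in SM medium in 384-well plates. Numbers are averaged over 3 replicates. Same SeMeCo high-content imaging drug screen: Selleck FDA-approved drugs at 10 µM, 24 h in SM medium, 384-well plates, 3 replicates.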
# [2] = test system: Saccharomyces cerevisiae BY4741 SeMeCo community; experiment: z-score of prototroph abundance vs DMSO median; higher = larger share of this subpopulation than in DMSO controls; details: 10 µM; 24 h; SM minimal medium; subpopulation (auxotrophy): Prototroph
# Procedure, shortened: (§1)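 A Saccharomyces cerevisiae BY4741 community carried four plasmids, each restoring one auxotrophy and encoding a distinct fluorescent protein. It was pre-grown overnight to OD600 1.0, diluted to 0.3, and 70 µl was added to 384-well plates acoustically predosed with library drugs (10 µM final), then grown 24 h in minimal SM medium. Cells were paraformaldehyde-fixed and imaged by automated confocal microscopy, with single-auxotroph fluorescent strains setting thresholds and autofluorescence correction. Each subpopulation's abundance was scored as a z-score against the vehicle-well median.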
# [3] = test system: Saccharomyces cerevisiae BY4741 SeMeCo community; experiment: z-score of subpopulation abundance vs DMSO median, subpopulation auxotrophic for M; higher = larger share of this subpopulation than in DMSO controls; details: 10 µM; 24 h; SM minimal medium; subpopulation (auxotrophy): M
# Procedure, shortened: as §1
# [4] = test system: Saccharomyces cerevisiae BY4741 SeMeCo community; experiment: z-score of subpopulation abundance vs DMSO median, subpopulation auxotrophic for U; higher = larger share of this subpopulation than in DMSO controls; details: 10 µM; 24 h; SM minimal medium; subpopulation (auxotrophy): U
# Procedure, shortened: as §1
# [5] = test system: Saccharomyces cerevisiae BY4741 SeMeCo community; experiment: z-score of subpopulation abundance vs DMSO median, subpopulation auxotrophic for H; higher = larger share of this subpopulation than in DMSO controls; details: 10 µM; 24 h; SM minimal medium; subpopulation (auxotrophy): H
# Procedure, shortened: as §1
# [6] = test system: Saccharomyces cerevisiae BY4741 SeMeCo community; experiment: z-score of subpopulation abundance vs DMSO median, subpopulation auxotrophic for LU; higher = larger share of this subpopulation than in DMSO controls; details: 10 µM; 24 h; SM minimal medium; subpopulation (auxotrophy): LU
# Procedure, shortened: as §1
# [7] = test system: Saccharomyces cerevisiae BY4741 SeMeCo community; experiment: z-score of subpopulation abundance vs DMSO median, subpopulation auxotrophic for LM; higher = larger share of this subpopulation than in DMSO controls; details: 10 µM; 24 h; SM minimal medium; subpopulation (auxotrophy): LM
# Procedure, shortened: as §1
# [8] = test system: Saccharomyces cerevisiae BY4741 SeMeCo community; experiment: z-score of subpopulation abundance vs DMSO median, subpopulation auxotrophic for HM; higher = larger share of this subpopulation than in DMSO controls; details: 10 µM; 24 h; SM minimal medium; subpopulation (auxotrophy): HM
# Procedure, shortened: as §1
# [9] = test system: Saccharomyces cerevisiae BY4741 SeMeCo community; experiment: z-score of subpopulation abundance vs DMSO median, subpopulation auxotrophic for HU; higher = larger share of this subpopulation than in DMSO controls; details: 10 µM; 24 h; SM minimal medium; subpopulation (auxotrophy): HU
# Procedure, shortened: as §1
# [10] = test system: Saccharomyces cerevisiae BY4741 SeMeCo community; experiment: z-score of subpopulation abundance vs DMSO median, subpopulation auxotrophic for UM; higher = larger share of this subpopulation than in DMSO controls; details: 10 µM; 24 h; SM minimal medium; subpopulation (auxotrophy): UM
# Procedure, shortened: as §1
# [11] = test system: Saccharomyces cerevisiae BY4741 SeMeCo community; experiment: z-score of subpopulation abundance vs DMSO median, subpopulation auxotrophic for HL; higher = larger share of this subpopulation than in DMSO controls; details: 10 µM; 24 h; SM minimal medium; subpopulation (auxotrophy): HL
# Procedure, shortened: as §1
# [12] = test system: Saccharomyces cerevisiae BY4741 SeMeCo community; experiment: z-score of subpopulation abundance vs DMSO median, subpopulation auxotrophic for HLU; higher = larger share of this subpopulation than in DMSO controls; details: 10 µM; 24 h; SM minimal medium; subpopulation (auxotrophy): HLU
# Procedure, shortened: as §1
# [13] = test system: Saccharomyces cerevisiae BY4741 SeMeCo community; experiment: z-score of subpopulation abundance vs DMSO median, subpopulation auxotrophic for HLM; higher = larger share of this subpopulation than in DMSO controls; details: 10 µM; 24 h; SM minimal medium; subpopulation (auxotrophy): HLM
# Procedure, shortened: as §1
# [14] = test system: Saccharomyces cerevisiae BY4741 SeMeCo community; experiment: z-score of subpopulation abundance vs DMSO median, subpopulation auxotrophic for HUM; higher = larger share of this subpopulation than in DMSO controls; details: 10 µM; 24 h; SM minimal medium; subpopulation (auxotrophy): HUM
# Procedure, shortened: as §1
# [15] = test system: Saccharomyces cerevisiae BY4741 SeMeCo community; experiment: z-score of subpopulation abundance vs DMSO median, subpopulation auxotrophic for LUM; higher = larger share of this subpopulation than in DMSO controls; details: 10 µM; 24 h; SM minimal medium; subpopulation (auxotrophy): LUM
# Procedure, shortened: as §1
# [16] = test system: Saccharomyces cerevisiae BY4741 SeMeCo community; experiment: z-score of subpopulation abundance vs DMSO median, subpopulation auxotrophic for HLUM; higher = larger share of this subpopulation than in DMSO controls; details: 10 µM; 24 h; SM minimal medium; subpopulation (auxotrophy): HLUM
# Procedure, shortened: as §1
# [17] = test system: Saccharomyces cerevisiae BY4741 SeMeCo community; experiment: z-score of subpopulation abundance vs DMSO median, subpopulation auxotrophic for L; higher = larger share of this subpopulation than in DMSO controls; details: 10 µM; 24 h; SM minimal medium; subpopulation (auxotrophy): L
# Procedure, shortened: as §1
SMILES,mean cell size [1],z-score of prototroph abundance [2],z-score of subpopulation abundance [3],z-score of subpopulation abundance [4],z-score of subpopulation abundance [5],z-score of subpopulation abundance [6],z-score of subpopulation abundance [7],z-score of subpopulation abundance [8],z-score of subpopulation abundance [9],z-score of subpopulation abundance [10],z-score of subpopulation abundance [11],z-score of subpopulation abundance [12],z-score of subpopulation abundance [13],z-score of subpopulation abundance [14],z-score of subpopulation abundance [15],z-score of subpopulation abundance [16],z-score of subpopulation abundance [17]
O=C(NCCN1CCOCC1)c1ccc(Cl)cc1,12.4 ± 0.22,0.89,0.03,-0.52,-0.65,0.18,1.06,-0.79,-1.32,-1.28,-0.31,0.17,-0.28,-1.26,0.42,0.73,
CCn1cc(C(=O)O)c(=O)c2cc(F)c(N3CCNCC3)nc21 [Enoxacin],12.3 ± 0.26,0.22,-0.85,-0.4,-0.39,0.6,1.61,-1.07,-0.82,-0.47,0.3,0.23,-0.64,-0.01,0.62,0.48,
CCCc1nn(C)c2c(=O)[nH]c(-c3cc(S(=O)(=O)N4CCN(C)CC4)ccc3OCC)nc12 [Sildenafil Citrate],12.4 ± 0.22,0.12,0.03,0.43,-0.22,0.51,-0.26,0.01,-0.23,0.49,-0.89,0.14,-0.32,-0.06,-0.09,-0.32,
Oc1c(Cl)cc(Cl)c(Cl)c1Cc1c(O)c(Cl)cc(Cl)c1Cl [Hexachlorophene],12.08 ± 0.11,-5.27,0.14,0.01,7.09,-0.56,1.88,9.29,4.22,5.02,,1.13,,,2.37,7.77,-1.4
CCOC(=O)C1=C(COCCN)NC(C)=C(C(=O)OC)[C@@H]1c1ccccc1Cl [Levamlodipine],12.5 ± 0.2,3.33,5.72,-7.34,,-6.47,3.35,4.13,-6.75,-8.09,2.19,-3.25,1.82,-5.45,-4.52,-1.12,
CC(=O)OCC1=C(C(=O)O)N2C(=O)C(NC(=O)CSC(=NC(C)C)NC(C)C)C2SC1 (configuration not stated) [Cefathiamidine],,0.65,-0.3,0.86,-0.66,-0.47,-1.11,-0.6,-0.62,0.84,-1.06,-1.21,,0.21,-0.68,-1.54,-0.86
CC1(C)S[C@@H]2[C@H](NC(=O)Cc3ccccc3)C(=O)N2[C@H]1C(=O)O.CCN(CC)CCOC(=O)c1ccc(N)cc1 [Penicillin G Procaine],12.2 ± 0.22,-1.56,0.35,-0.07,,0.41,1,0.69,0.54,0.64,2.5,0.81,0.43,0.86,1.6,1.65,
